Data taken from PubChem BioAssay AID588773 (The Scripps Research Institute Molecular Screening Center, 2011).
Calls of active or inactive are those of the source.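 The calls were made as follows: active = inhibition of plasma PAF acetylhydrolase at a set limit or more at 0.1 µM, with tenfold selectivity over all off-targets; inactive = inhibition below the limit or weaker selectivity.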

Assay: competitive ABPP of pPAFAH versus proteome off-targets – biochemical, gel-based, FP-Rh fluorescence, mouse, HTS hit compounds, selectivity assay for pPAFAH inhibitor project, late-stage follow-up (AID 588773)
Settings: MW 32 kDa protein, at 10 µM

SMILES	outcome
CN(C)C(=O)Oc1noc2cc(Cl)ccc12	inactive
O=C(Oc1ccc([N+](=O)[O-])cc1)N1CCC(N2CCCCC2)CC1	inactive
